For nine molecules, Potency and outcome results are on record in PubChem BioAssay (Tox21).

Inconclusive results are not listed. Unmarked numbers belong to inactive results. Active and inactive are the calls of the source. Unless noted, calls come from the whole dose curve; as a rule, active = well fitted curve in the direction sought with a large enough effect in the repeat runs; inconclusive = weak or mixed curves; inactive = no such curve, though single readings can be large; an effect the other way counts as inactive or inconclusive.

A short description of assay [1]: qHTS assay to identify small molecule agonists of the peroxisome proliferator-activated receptor delta (PPARd) signaling pathway - cell viability counter screen (AID 743211). Note: nearly all actives have a fitted effect of over 55% in size. Note: potency is the fitted concentration of half-maximal effect. A digest of the protocol: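 Counter screen for cytotoxicity run in parallel with the PPARd reporter screen. Beta-lactamase reporter HEK293H cells exposed to compounds 17 h; ATP-based CellTiter-Glo luminescence quantified viability.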
On the technique in general: In qHTS, concentration-response curves come from the screen itself.

The target of assay [2] is Peroxisome proliferator-activated receptor delta (Homo sapiens) (UniProt Q03181). Description: qHTS assay to identify small molecule agonists of the peroxisome proliferator-activated receptor delta (PPARd) signaling pathway (AID 743212; calls by dose curve;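 note: HEK293H cells with PPARd UAS beta-lactamase reporter GeneBLAzer system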). A digest of the protocol: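 Beta-lactamase reporter read by fluorescence (LiveBLAzer B/G FRET, 2 h, room temperature). Test agents, in DMSO, incubated at 37 C with PPARd-bla HEK293H cells.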
Sequence of Peroxisome proliferator-activated receptor delta (Homo sapiens) (Q03181 whole entry, looked up): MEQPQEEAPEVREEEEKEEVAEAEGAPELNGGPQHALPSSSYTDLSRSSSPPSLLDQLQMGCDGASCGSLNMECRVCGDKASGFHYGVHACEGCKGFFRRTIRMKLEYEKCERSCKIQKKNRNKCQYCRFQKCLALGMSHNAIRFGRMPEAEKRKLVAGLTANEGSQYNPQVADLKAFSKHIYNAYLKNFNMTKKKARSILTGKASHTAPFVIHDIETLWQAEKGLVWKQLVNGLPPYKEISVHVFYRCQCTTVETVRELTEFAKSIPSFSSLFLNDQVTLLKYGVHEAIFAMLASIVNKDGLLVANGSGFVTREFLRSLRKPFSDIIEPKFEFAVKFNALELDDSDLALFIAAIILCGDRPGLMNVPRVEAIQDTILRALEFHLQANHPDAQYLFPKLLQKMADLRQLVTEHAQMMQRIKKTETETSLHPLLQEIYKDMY

Assay [3] can be described thus: qHTS assay to identify small molecule antagonists of the peroxisome proliferator-activated receptor delta (PPARd) signaling pathway - cell viability counter screen (AID 743213). Note: nearly all actives have a fitted effect of over 50% in size. In a few lines:
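Viability counter-screen, qHTS format: PPARd-bla HEK293H, L165041 300 nM final, 17 h compound exposure at 37 C, CellTiter-Glo luminescence after 30 min RT.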

Assay [4] deals with Peroxisome proliferator-activated receptor delta (Homo sapiens) (UniProt Q03181). Description: qHTS assay to identify small molecule antagonists of the peroxisome proliferator-activated receptor delta (PPARd) signaling pathway (AID 743215; active = well fitted inhibition curve with a large enough effect in the signal ratio in the repeat runs, not every such curve was filed as active; the % refers to the signal ratio;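 note: cells stimulated with agonist L165041 at 300 nM final during compound exposure; series mostly up to about 62 µM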). A digest of the protocol: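 Agonist L165041 (300 nM final) added with compound to PPARd-bla HEK293H UAS-bla reporter cells; 17 h incubation at 37 C. Read-out: LiveBLAzer FRET substrate, 2 h at room temperature, fluorescence intensity.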

A short description of assay [5]: qHTS assay to identify small molecule agonists of the farnesoid-X-receptor (FXR) signaling pathway - cell viability counter screen (AID 743218). Note: nearly all actives have a fitted effect of over 45% in size. In a few lines:
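Viability counter screen in the same wells: CellTiter-Glo luminescence, 30 min room-temperature incubation, measured after the beta-lactamase read. Cells were GeneBLAzer FXR-UAS-bla HEK 293T, compound-treated 16 h at 37C.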

Assay [6] in a line: qHTS assay to identify small molecule antagonists of the farnesoid-X-receptor (FXR) signaling pathway - cell viability counter screen (AID 743221; active = well fitted cell-killing curve with a large enough effect in the repeat runs, not every such curve was filed as active; note: nearly all actives have a fitted effect of over 50% in size). A digest of the protocol: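 Multiplexed counter screen: viability of FXR-bla HEK 293T cells under agonist stimulation by chenodeoxycholic acid (50 uM, final) and test compound for 16 h at 37 C, measured by CellTiter-Glo luminescence in the reporter wells.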

Assay [7] has as its target Vitamin D3 receptor (Homo sapiens) (UniProt P11473). Description: qHTS assay to identify small molecule agonists of the vitamin D receptor (VDR) signaling pathway (AID 743222; calls by dose curve). A digest of the protocol: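 Agonist mode, beta-lactamase reporter: fluorescence from LiveBLAzer B/G FRET substrate (2 h, room temperature) read after 16 h compound treatment at 37 C of VDR-bla cells, which were pre-incubated 4 h after seeding.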

The target is the same in assay [8]. Description: qHTS assay to identify small molecule antagonists of the vitamin D receptor (VDR) signaling pathway (AID 743223; active = well fitted inhibition curve with a large enough effect in the signal ratio in the repeat runs, not every such curve was filed as active; the % refers to the signal ratio). A digest of the protocol:
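Cells carrying a VDR-driven beta-lactamase reporter (VDR-bla) were co-treated with compound and 3 nM final 1alpha,25-dihydroxyvitamin D3 for 16 h at 37C; reporter activity was measured as FRET substrate fluorescence after 2 h at room temperature.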

The nature of assay [9]: qHTS assay to identify small molecule agonists of the vitamin D receptor (VDR) signaling pathway - cell viability counter screen (AID 743224). Note: nearly all actives have a fitted effect of over 50% in size. Note: potency is the fitted concentration of half-maximal effect. In a few lines: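 Counter screen run in the same wells as the VDR-bla reporter assay: CellTiter-Glo luminescence, 30 min at room temperature, after 16 h compound treatment at 37C of cells pre-plated for 4 h.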
Assay [10] in a line: qHTS assay to identify small molecule antagonists of the vitamin D receptor (VDR) signaling pathway - cell viability counter screen (AID 743225). Note: nearly all actives have a fitted effect of over 50% in size. Note: potency is the fitted concentration of half-maximal effect. A digest of the protocol:
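HEK293T VDR-bla; cpd + 1a,25-(OH)2D3 3 nM final, 16 h 37C/5% CO2; B/G FRET substrate 2 h RT; then CellTiter-Glo 30 min RT, luminescence.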

A short description of assay [11]: qHTS assay to identify small molecule agonists of the NFkB signaling pathway (AID 1159509; active = well fitted curve in the direction sought with a large enough effect in the signal ratio in the repeat runs, not every such curve was filed as active; the % refers to the signal ratio; note: series mostly up to about 61 µM). A digest of the protocol: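 Beta-lactamase reporter assay run in quantitative high-throughput format on an NF-kB-responsive ME-180 line, with 5 hr compound treatment and a FRET-based blue/green fluorescence readout.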
A short description of assay [12]: qHTS assay to identify small molecule agonists of the NFkB signaling pathway - cell viability counter screen (AID 1159515; calls by dose curve; note: series mostly up to about 61 µM; nearly all actives have a fitted effect of over 55% in size). In a few lines:
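Read by CellTiter-Glo luminescence (30 min, room temperature) in the wells also used for the beta-lactamase FRET read. ME-180 NFkB-bla cells at 2,000 per well were plated overnight, then exposed to compound for 5 hr at 37 C.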

Assay [13] in a line: qHTS assay to identify small molecule agonists of the endoplasmic reticulum stress response signaling pathway (AID 1159516; active = well fitted activation curve with a large enough effect in the signal ratio in the repeat runs, not every such curve was filed as active; the % refers to the signal ratio). In a few lines:
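Ratiometric FRET readout (405 nm excitation; 460 and 530 nm emission) of a beta-lactamase gene driven by the ER stress response element, after 2 hr substrate loading. HeLa ESRE-bla cells were seeded overnight and treated with compounds for only 5 hr at 37 C.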

A short description of assay [14]: qHTS assay to identify small molecule agonists of the endoplasmic reticulum stress response signaling pathway - cell viability counter screen (AID 1159517; calls by dose curve). In a few lines: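 Cytotoxicity of test compounds toward ESRE-bla HeLa cells was assessed after 5 hr exposure. The luminescent CellTiter-Glo signal was measured 30 min after reagent addition.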
A short description of assay [15]: qHTS assay to identify small molecule antagonists of the retinoid-related orphan receptor gamma (ROR-gamma) signaling pathway - cell viability counter screen (AID 1159520). Note: nearly all actives have a fitted effect of over 50% in size. A digest of the protocol:
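Tet-on ROR gamma CHO cells (1,000/well) were plated 4 hr, given compounds in DMSO for 2 hr at 37 C, then induced with 1 uM final doxycycline for 16 hr. Viability was read as ATP by CellTiter-Glo luminescence after 30 min.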

The target in assay [16] is Nuclear receptor ROR-gamma (Homo sapiens) (UniProt P51449). Description: qHTS assay to identify small molecule antagonists of the retinoid-related orphan receptor gamma (ROR-gamma) signaling pathway (AID 1159521; note: nearly all actives have a fitted effect of over 50% in size; note: potency is the fitted concentration of half-maximal effect). A digest of the protocol:
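Cells were plated, rested 4 h at 37 C, exposed to compounds for 2 h, then given 1 uM final doxycycline hyclate to induce RORγ expression. After 16 h, ONE-Glo luminescence from the ROR response element reporter was measured.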

The nature of assay [17]: qHTS assay to identify small molecule agonists of the AP-1 signaling pathway - cell viability counter screen (AID 1159525; calls by dose curve; note: nearly all actives have a fitted effect of over 55% in size). A digest of the protocol:
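Each titration point was normalised to DMSO and tetra n-octyl ammonium bromide controls. The read was Cell Titer Glo luminescence after 30 min at RT, following 5 h compound exposure of ME-180 AP-1-bla cells at 37 °C.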

Assay [18] has as its target Bile acid receptor (Homo sapiens) (UniProt Q96RI1). Description: qHTS assay to identify small molecule antagonists of the farnesoid-X-receptor (FXR) signaling pathway (AID 743217; active = well fitted inhibition curve with a large enough effect in the signal ratio in the repeat runs, not every such curve was filed as active; the % refers to the signal ratio). A digest of the protocol: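 Antagonist mode: chenodeoxycholic acid at 50 uM final stimulates a UAS-driven beta-lactamase reporter in HEK 293T FXR-bla cells during 16 h, 37C compound exposure. Read-out is FRET substrate fluorescence after 2 h at room temperature.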

Assay [19] shares this target. Description: qHTS assay to identify small molecule agonists of the farnesoid-X-receptor (FXR) signaling pathway (AID 743220; active = well fitted activation curve with a large enough effect in the signal ratio in the repeat runs, not every such curve was filed as active; the % refers to the signal ratio). In a few lines:
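FXR-UAS-bla HEK 293T cells carrying a UAS-driven beta-lactamase reporter were plated for 5 h at 37C/5% CO2, then exposed to DMSO-dissolved Tox21 10K compounds for 16 h at 37C. A LiveBLAzer B/G FRET substrate was loaded for 2 h at room temperature before fluorescence reading.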

Sequence of Vitamin D3 receptor (Homo sapiens) (P11473 whole entry, looked up): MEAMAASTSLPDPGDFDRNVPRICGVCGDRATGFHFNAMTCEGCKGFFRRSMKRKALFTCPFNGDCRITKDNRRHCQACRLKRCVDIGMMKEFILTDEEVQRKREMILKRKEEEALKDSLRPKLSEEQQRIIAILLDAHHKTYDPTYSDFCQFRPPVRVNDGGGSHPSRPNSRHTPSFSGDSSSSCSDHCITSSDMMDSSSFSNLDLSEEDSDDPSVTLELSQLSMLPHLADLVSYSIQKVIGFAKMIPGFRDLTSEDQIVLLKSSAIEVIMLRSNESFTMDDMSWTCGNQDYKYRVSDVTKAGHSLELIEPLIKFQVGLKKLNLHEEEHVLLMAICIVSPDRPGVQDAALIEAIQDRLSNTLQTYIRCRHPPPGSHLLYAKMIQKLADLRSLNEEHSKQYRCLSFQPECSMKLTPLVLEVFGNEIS
Sequence of Bile acid receptor (Homo sapiens) (Q96RI1 whole entry, looked up): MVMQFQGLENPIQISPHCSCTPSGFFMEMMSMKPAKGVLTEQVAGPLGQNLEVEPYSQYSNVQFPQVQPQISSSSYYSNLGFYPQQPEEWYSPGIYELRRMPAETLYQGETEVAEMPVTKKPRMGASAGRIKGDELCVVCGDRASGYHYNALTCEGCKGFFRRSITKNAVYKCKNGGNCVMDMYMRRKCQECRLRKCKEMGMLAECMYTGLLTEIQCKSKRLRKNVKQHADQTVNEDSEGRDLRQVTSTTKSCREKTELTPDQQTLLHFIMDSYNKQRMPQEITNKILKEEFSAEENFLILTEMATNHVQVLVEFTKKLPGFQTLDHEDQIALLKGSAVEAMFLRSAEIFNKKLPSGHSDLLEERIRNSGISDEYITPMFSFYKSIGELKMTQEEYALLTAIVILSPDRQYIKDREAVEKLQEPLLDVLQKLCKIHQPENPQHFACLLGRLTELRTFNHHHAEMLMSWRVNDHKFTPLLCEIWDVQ

For `ICCc1ccccc1`, the Potency entry in [1], in assay [3], in assay [5], in assay [9], in assay [10] and in assay [15] was “inactive” in each case. The molecule was classed as inactive in assay [2], in assay [4], in assay [6], in assay [7], in [8] and in [11]. In addition, the call in assay [12], in assay [13], in assay [14] and in assay [17] was inactive. In addition, the Potency in assay [16] is 59.9 µM (active).

On to `CC(C)=CCCC(C)CCOC=O` (configuration not stated), for which the Potency result in [1], in assay [5], in assay [10], in assay [15] and in [16] was “inactive” throughout. Moreover, the molecule was classed as inactive in [2], in [4], in [18], in assay [19], in assay [6] and in assay [7]. Besides, the molecule was called inactive in assay [11], in [12], in assay [13], in [14] and in [17].

`CC(Oc1c(Cl)cccc1Cl)C1=NCCN1` (configuration not stated): the Potency entry in assay [1], in assay [3], in [5], in [9], in assay [10] and in assay [15] was “inactive” throughout. Moreover, in assay [16], the Potency result was “inactive”. In addition, the call in [2], in [4], in assay [6], in [7], in [8] and in assay [11] was inactive. Also, the molecule was classed as inactive in assay [12], in assay [13], in assay [14] and in assay [17].

Turning to `CCC(=O)O[C@]1(C(=O)SCF)[C@H](C)C[C@H]2[C@@H]3C[C@H](F)C4=CC(=O)C=C[C@]4(C)[C@@]3(F)[C@@H](O)C[C@@]21C`, the Potency result in [1], in [5], in assay [9], in assay [10], in [15] and in [16] was “inactive” throughout. Besides, the call in assay [2], in [4], in [7], in assay [11], in assay [12] and in [13] was inactive. For the same molecule, the molecule was called inactive in assay [14] and in assay [17].

Take `Cc1ccc(C=O)s1`: the Potency entry in assay [1], in [3], in [5], in assay [9], in assay [15] and in assay [16] was “inactive” each time. In addition, the molecule was classed as inactive in assay [2], in assay [4], in [6], in assay [7], in assay [8] and in assay [11]. Further, the call in assay [12], in [13], in assay [14] and in [17] was inactive.

With `CCCCCCCCc1ccc(S(=O)(=O)O)cc1`, in [1], the Potency is 43.3 µM (active). Moreover, the result in assay [4], in [18], in assay [19], in [6], in assay [7] and in assay [8] was inactive. Further, the outcome in assay [11], in assay [12], in [13], in assay [14] and in assay [17] was inactive. Besides, the Potency result in assay [5], in [10], in assay [15] and in assay [16] was “inactive” in each case.

As to `CCN(CC)CC1CCCCN1CC(=O)N1c2ccccc2C(=O)Nc2cccnc21` (configuration not stated), the Potency entry in assay [1], in assay [3], in [5], in assay [9], in assay [15] and in assay [16] was “inactive” each time. In addition, the call in [2], in assay [4], in assay [18], in [19], in assay [6] and in assay [7] was inactive. Further, the call in assay [8], in [11], in assay [12], in assay [13], in assay [14] and in assay [17] was inactive.

As to `Cc1c(-c2ccccc2)oc2c(C(=O)OCCN3CCCCC3)cccc2c1=O`, the Potency result in assay [1], in assay [3], in assay [5], in assay [9], in [15] and in assay [16] was “inactive” in each case. The molecule was called inactive in assay [2], in assay [4], in assay [7], in assay [8], in [11] and in assay [12]. Further, the molecule was classed as inactive in assay [13], in assay [14] and in [17].

Consider `Cc1nc(N)nc(N)c1-c1ccc(Cl)c(Cl)c1`, for which the Potency entry in assay [1], in [15] and in assay [16] was “inactive” each time. Further, the result in assay [2], in assay [4], in assay [19], in assay [11], in assay [12] and in assay [13] was inactive. Also, the result in assay [14] and in assay [17] was inactive. The results for the Potency in assay [9] and in assay [10] were 3.35 µM (active) and 3.79 µM (active), respectively.
